Out of some 330,000 compounds screened, about 650 (0.2%) were called active. For the sample, actives were picked, then their nearest neighbours and some compounds at random. A number with no mark means an inactive call. No stated cut-off is given here; in the data, active means inhibition above about 50%; inactive means the rest.

Integrin alpha-4 (Homo sapiens), sequence (P13612 whole entry, looked up): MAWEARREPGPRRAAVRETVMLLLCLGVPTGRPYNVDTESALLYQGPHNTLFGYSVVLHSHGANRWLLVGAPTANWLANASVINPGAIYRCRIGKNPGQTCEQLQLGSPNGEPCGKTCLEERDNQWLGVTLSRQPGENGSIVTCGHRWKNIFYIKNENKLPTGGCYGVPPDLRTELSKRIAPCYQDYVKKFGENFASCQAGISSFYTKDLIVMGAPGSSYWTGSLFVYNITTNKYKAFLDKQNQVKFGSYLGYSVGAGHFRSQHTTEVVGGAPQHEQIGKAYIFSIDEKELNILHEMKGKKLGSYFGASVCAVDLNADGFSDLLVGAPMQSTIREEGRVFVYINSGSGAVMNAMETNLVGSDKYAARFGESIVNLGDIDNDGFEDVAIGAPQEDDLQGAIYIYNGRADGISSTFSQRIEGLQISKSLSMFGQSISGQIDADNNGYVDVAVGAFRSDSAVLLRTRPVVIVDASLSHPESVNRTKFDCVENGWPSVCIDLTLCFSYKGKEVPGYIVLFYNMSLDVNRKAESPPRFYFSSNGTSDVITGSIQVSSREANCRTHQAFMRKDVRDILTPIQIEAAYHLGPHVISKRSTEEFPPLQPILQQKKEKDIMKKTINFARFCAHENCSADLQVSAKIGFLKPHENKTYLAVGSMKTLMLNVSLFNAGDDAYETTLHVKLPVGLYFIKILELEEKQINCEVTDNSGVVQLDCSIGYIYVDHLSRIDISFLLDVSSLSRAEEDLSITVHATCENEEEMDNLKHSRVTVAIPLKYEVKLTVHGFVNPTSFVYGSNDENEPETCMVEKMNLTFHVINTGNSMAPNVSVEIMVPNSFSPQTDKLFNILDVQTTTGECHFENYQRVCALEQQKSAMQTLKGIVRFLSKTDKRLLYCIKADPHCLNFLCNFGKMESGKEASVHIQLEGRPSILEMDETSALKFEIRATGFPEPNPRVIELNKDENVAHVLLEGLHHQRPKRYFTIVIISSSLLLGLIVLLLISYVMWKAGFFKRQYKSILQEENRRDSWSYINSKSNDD

This assay concerns the target Integrin alpha-4 (Homo sapiens) (UniProt P13612). Description: VLA-4 integrin binding inhibitors – MLPCN library, flow cytometry, VLA-4 expressing cells, VLA-4 allosteric modulator project, primary screen (AID 2557). The conditions noted are these: ligand binding flow cytometry, stronger effect = higher value, about 7 µM as worked out from the volumes in the protocol.
As to `O=C(CCS(=O)(=O)c1ccc(Br)cc1)NCCc1ccc(Cl)cc1`, the inhibition is -4%. For the molecule `O=C(CN1CCC(NC(=O)Nc2ccccc2)CC1)Nc1cccc([N+](=O)[O-])c1`, the inhibition is 50.6% (active).

Regarding `CN(c1ccccc1)S(=O)(=O)c1ccc(Cl)c(C(=O)OCC(=O)NCc2ccco2)c1`, the inhibition was 17.3%. To `Cc1ccc(-c2cc(N)on2)cc1` belongs 19.5%; to `Cc1ccc(NC(=O)OCc2cncs2)cc1`, 52.5% (active).

As for `O=C(CN1C(=O)NC2(CCCCC2)C1=O)NCCc1c[nH]c2ccccc12`, the inhibition was 4.17%.

Take `Cc1ccc(CN2CCN(Cc3ccc4ncccc4c3)CC2CCO)cc1` (stereo not drawn): the inhibition was 7.01%. As for `COc1ccccc1NC(=O)c1cc(Cl)nnc1Cl`, the inhibition was 50.6% (active). To `COC(=O)N/N=C/c1cn(CCCOc2ccc(C)cc2)c2ccccc12` belongs 1.98%; to `O=C(Nc1ncccc1O)c1ccc(C(=O)c2ccccc2)cc1`, 16.6%. As to `CC(=NCc1ccc2c(c1)OCO2)C1=C(O)c2ccccc2C1=O`, the inhibition was 3.18%. To `CC1(C(=O)NCCc2c[nH]c3ccccc23)C=CC2(CCCCC2)N1C(=O)c1ccccc1` (stereo not drawn) belongs 52.7% (active); to `COc1cccc(N2C(=O)CC(N3CCN(S(=O)(=O)c4ccccc4)CC3)C2=O)c1` (stereo not drawn), 12.7%; to `CC1=C(C/C=C(\C)CCCC(C)CCCC(C)CCCC(C)C)C(=O)c2ccccc2C1=O` (stereo not drawn), -3.08%. With `COc1ccc(CCNC(=O)CCC(=O)NC2CCCCC2)cc1OC` the figure was 4.77%; with `Cc1nn(CC(=O)Nc2ccc(N(C)C)cc2)c(C)c1[N+](=O)[O-]`, -13.4%; with `O=C(Nc1cccc(-c2cccc(Cl)c2)c1)C1CCN(C2CCC2)CC1`, 3.72%. With `CCCCn1c(N)c(N(CCC(C)C)C(=O)COC(=O)c2cccnc2OCC)c(=O)[nH]c1=O` the figure was -4.24%; with `CSc1nc(-c2ccco2)nn1C(=O)CCc1ccccc1`, 54% (active). As to `Cc1sc2ncnc(Sc3nc4ccccc4s3)c2c1C`, the inhibition is 8.09%. To `CCOC(=O)c1ccc(NC(=O)c2ccc(NC(=O)C3CCCO3)cc2)cc1` (stereo not drawn) belongs 6.76%; to `Cc1cc(C)nc(SCc2nnc(SCC(=O)OC3CCCCC3)o2)n1`, -6.47%; to `O=C(COc1ccc(Cl)cc1)Nc1ccc2c(c1)OCO2`, 14.3%. `C=CC(COCc1ccccc1)N(CC(=O)OC)S(=O)(=O)c1cc(Br)ccc1OC` (stereo not drawn): the inhibition is 0.47%. With `O=C(Nc1nc(-c2ccco2)c(-c2ccco2)s1)c1ccco1` the figure was -14.9%; with `CC1=C(C(N)=O)C(c2ccc(F)cc2)n2nc(CCCO)nc2N1` (stereo not drawn), -3.48%; with `CCOC(=O)c1ccc(N2C(=O)CC(N3CC(C)OC(C)C3)C2=O)cc1` (stereo not drawn), 108% (active). With `Cc1cc(C(=O)OCC(=O)NCc2ccco2)c(C)n1-c1ccccc1` the figure was 64.6% (active); with `O=c1[nH]nc(SCCS(=O)(=O)c2ccc(F)cc2)n1-c1ccccc1C(F)(F)F`, 3.05%; with `OCC1(CCOc2ccccc2)CCN(Cc2cn[nH]c2-c2ccccc2)CC1`, 0.87%.

As to `O=C(CN(C(=O)CNC(=O)c1cccs1)c1cccc(F)c1)NC1CCCCC1`, the inhibition is 5.25%. As for `CCOc1cc(NC(=S)NCCCN(C)C)c(OCC)cc1NC(=O)C1CC1`, the inhibition was -0.39%. With `OCC[C@H]1C[C@H](O)[C@@H](O)[C@]2(CCc3ccccc3O2)O1` the figure was -21%; with `COc1cccc(N2CCN(C3CC(=O)N(c4ccc(Cl)cc4)C3=O)CC2)c1` (stereo not drawn), 94.7% (active). Turning to `Cc1c(NC(=O)c2c([N+](=O)[O-])cnn2C)c(=O)n(-c2ccccc2)n1C`, the inhibition is 17.6%. For `Cc1cc2cc3c(N)[nH]nc3nc2cc1C`, the inhibition is 10.6%. Consider `O=C(NCCc1c[nH]c2ccccc12)c1cccc(Br)c1`, for which the inhibition is 2.59%.

Take `Cc1cc(C(=O)NNS(=O)(=O)c2ccccc2C(F)(F)F)nn1C(C)(C)C`: the inhibition is 2.36%.

Consider `COc1cccc(-c2cccc(NC(=O)C3CCN(C4CCC4)CC3)c2)c1`, for which the inhibition was 58.8% (active).

Turning to `COC(=O)N/N=C/c1ccc(-c2ccc(Cl)c(Cl)c2)o1`, the inhibition is 12.9%. `CNC1(c2nnnn2-c2c(C)cccc2C)CCOC(C)(C)C1` (stereo not drawn): the inhibition is -0.18%. Consider `O=C(c1cccnc1)N1CCN(S(=O)(=O)c2cccs2)CC1`, for which the inhibition is 0.7%. With `CN(C(=O)COC(=O)Cn1cnc2c1c(=O)n(C)c(=O)n2C)C1(C#N)CCCCC1` the figure was 0%; with `Cc1cc(C)n(CC(O)CN(c2ccccc2)S(=O)(=O)c2ccc3ccccc3c2)n1` (stereo not drawn), 50.2% (active); with `CCc1ccc(NC(=O)Cn2nc(C)c([N+](=O)[O-])c2C)cc1`, -5.52%. Consider `Cn1c(=NC(=O)c2ccc3c(c2)OCCO3)sc2cc(S(C)(=O)=O)ccc21`, for which the inhibition was 4.69%. To `O=C(COC(=O)c1ccc2ncsc2c1)Nc1ccc(Cl)cc1` belongs -15.8%; to `COc1ccccc1N1CCN(c2ncnc3sc(C)c(-c4ccccc4)c23)CC1`, -10.6%. With `CCn1c(C)nc2cc(C(=O)NNS(=O)(=O)c3ccc(C)cc3C)ccc21` the figure was 1.05%; with `CCO[C@H]1OC(C(=O)NCc2ccccc2)=C[C@@H](c2coc3ccccc3c2=O)[C@@H]1CCCO`, -1.21%; with `CCCCOc1ccc(N(CC(=O)NC(C)C)C(=O)CCC(=O)Nc2ccccn2)cc1`, 23.1%. Take `COc1ccc(N=C2SC(C(=O)Nc3ccc(F)cc3)CC(=O)N2C)cc1` (stereo not drawn): the inhibition was 5.98%. `CCOc1cc(C(=S)N2CCOCC2)ccc1OS(=O)(=O)c1ccc(Br)cc1`: the inhibition is 6.18%.

`Cc1noc(C)c1CSCC(=O)N(CCC(C)C)c1c(N)n(Cc2ccccc2)c(=O)[nH]c1=O`: the inhibition is -2.16%. For the molecule `O=C(c1ccco1)N(Cc1nc2ccccc2c(=O)[nH]1)C1CCCC1`, the inhibition is -4.47%. Regarding `CCNC(=S)NNC(=O)C1CCN(Cc2ccccc2)CC1`, the inhibition is 8.74%.

On to `CCOC(=O)C1(CCOc2ccccc2)CCN(Cc2cc(OC)c(O)cc2Cl)CC1`, for which the inhibition was 7.42%. `Cc1cc(C(=O)OCC(=O)Nc2ccccc2Cl)c(C)o1`: the inhibition is -2.15%. As for `COCCOC(=O)C1=C(C)Nc2nc(C)nn2C1c1ccccc1` (stereo not drawn), the inhibition was 76% (active).

Turning to `CCCC[C@@H]1CN=C(N)N1CCc1cc(C(F)(F)F)cc(C(F)(F)F)c1`, the inhibition is 8.42%. With `CCOCCCN(C(=O)Cn1nnc(-c2ccc(OC)c(OC)c2)n1)C(CC)C(=O)NC1CCCC1` (stereo not drawn), the inhibition is 4.18%.

For `CCOC(=O)N1CCC(c2cc(=O)n(-c3ccccc3)[nH]2)CC1`, the inhibition was -1.65%. Consider `Cc1c(C(=O)c2cccc([N+](=O)[O-])c2)c2ccccn2c1CCC#N`, for which the inhibition was -34.5%. As to `Nc1nc(SCC(=O)NNc2c(Cl)cc(Cl)cc2Cl)n[nH]1`, the inhibition is -17.3%. With `Cc1ccc(NC(=O)OCCNC(=O)c2ccncc2)cc1`, the inhibition is -1.13%.

For `Cn1cc(CN2CCC(C(O)CCc3ccccc3)CC2)c(-c2ccccc2F)n1` (stereo not drawn), the inhibition is -11.7%.

Take `Cc1cnc(NC(=O)c2ccccn2)s1`: the inhibition is 11.4%. Regarding `Cc1cc(C)nc(/N=C2\NC(=O)CC(C(=O)O)N2c2ccc(Cl)cc2Cl)n1` (stereo not drawn), the inhibition is -2.34%. As to `O=C(CN(C(=O)c1nsc(Cl)c1Cl)c1cccc(F)c1)NC1CCCC1`, the inhibition was 5.34%. To `O=C(Nc1ccccc1Cl)NC1(C(=O)N2CCOCC2)CCCCC1` belongs 10.7%; to `Cn1c(=O)c2c(nc(N/N=C/c3cccs3)n2Cc2ccc(Br)cc2)n(C)c1=O`, 7.63%. `CCN(CC(=O)Nc1c(F)cccc1F)C(=O)c1ccc(-c2ccccc2)cc1`: the inhibition was -6.8%. For `Cc1cc(C(=O)OC(C)C(=O)Nc2cccc(S(=O)(=O)N3CCOCC3)c2)c(C)o1` (stereo not drawn), the inhibition was 5.58%. As to `Cc1nc2ccccc2c(=O)n1NC(=O)c1ccc(Cl)c([N+](=O)[O-])c1`, the inhibition is 8.96%. To `Cc1cccc(OCCCC(=O)Nc2ccc(S(=O)(=O)N3CCCC3)cc2)c1` belongs 6.35%; to `Cc1c(C=O)c2ccccn2c1C(=O)c1ccncc1`, 11.9%; to `Cc1ccc(S(=O)(=O)N(Cc2ccccc2)c2ccccn2)cc1[N+](=O)[O-]`, 6.28%. On to `Cc1ccc(NC(=O)Nc2cccnc2)cc1`, for which the inhibition is 2.64%.

In the case of `C=CCSc1nnc2c(n1)-c1cccc3cccc-2c13`, the inhibition is -4.2%.

As for `Cn1cnc2c1c(=O)n(Cc1ccccc1C#N)c(=O)n2C`, the inhibition was 0.49%. As to `Cc1cc(OCCN2CCCC2)cc(C(C)C)c1`, the inhibition is -8.43%.

As for `Cc1cnc(NC(=O)CSc2nnc(C)s2)s1`, the inhibition is 58.3% (active). `COc1ccccc1NC(=O)c1cc(Cl)nc2ccccc12`: the inhibition was 7.01%. With `O=C(Nn1c(-c2ccccc2)nc2ccccc2c1=O)c1ccc([N+](=O)[O-])cc1` the figure was 52% (active); with `O=C(CSc1nnc(-c2ccco2)n1-c1ccccc1)NCCc1ccccc1`, 4.12%; with `Cc1cccc(N(CC(O)CN(C)C)S(=O)(=O)c2ccccc2)c1` (stereo not drawn), 2.19%.

`CC(C)Cn1cnc2c1c(=O)n(CC(O)c1ccccc1)c(=O)n2CC(C)C` (stereo not drawn): the inhibition is -0.03%. `O=C(CCNC(=O)c1ccccc1Cl)NN=Cc1ccco1`: the inhibition is 4.92%.

Regarding `Cc1noc(COc2ccccc2OCc2onc(C)c2Cl)c1Cl`, the inhibition is -0.81%. Turning to `O=S(=O)(O)c1nc2ccccc2n1Cc1ccc(Cl)cc1Cl`, the inhibition is 16.4%. Turning to `COCCOC(=O)C1=C(C)NC(=O)NC1c1ccc(Cl)cc1` (stereo not drawn), the inhibition was 0.04%.

`Cc1c(CN2CCC(CO)(CCOc3ccccc3)CC2)[nH]c2ccc(Cl)cc12`: the inhibition was 54.3% (active).

As to `COc1cccc(NC(=O)Nc2nnc(N3CCCCC3C)s2)c1` (stereo not drawn), the inhibition is -3.47%.

Broadly, the inhibition is the change of the read-out against control, counted positive when it falls.

The record behind these values is PubChem BioAssay AID2557 (NMMLSC, 2010).
